According to PubChem BioAssay:
Where “and” joins values, the source holds several entries; their conditions need not be identical. Equal entries are not always repeated. Results filed as inconclusive are left out. A structure can be active in one record and inactive in another. Calls of active or inactive are those of the source.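 How the source made its calls, unless noted: active means normalized viability below 100% at a tested concentration; inactive means the rest.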

Tests used:
[1] = P. berghei load reduction in hepatocytes – cell-based, HepG2, luciferase luminescence, HepG2 viability, primary screen (AID 624349; in the data active means parasite load remaining mostly below about 12%, no sharp cut-off; inactive means mostly above about 10%;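 further: 100% = mean of DMSO negative control wells on the same plate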); conditions: P. berghei liver stage in HepG2, luciferase luminescence, concentration not given here; parasite load remaining: stronger effect = lower value; viability: measured here: HepG2 viability without parasites
[2] = Wnt pathway potentiators raising nuclear beta-catenin – imaging, WNT3A-conditioned medium, mouse C2C12, NPC library, primary screen (AID 1117326; in the data active means nuclear beta-catenin stimulation mostly above about 4.2%, no sharp cut-off; inactive means mostly below about 10%); conditions: stronger effect = higher value
[3] = stimulators of insulin release from INS-1E, primary screen, cell-based, 5 mM glucose, NPC library (AID 1117329;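 active means compound raises insulin release from rat beta cells at 5 mM glucose, no numeric limit stated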); conditions: rat INS-1E insulin secretion, at 10 µM, stronger effect = higher value
[4] = growth inhibition of GSK3B-pretreated HCT116 cells – cell-based, CellTiter-Glo, 0.2 to 20 µM (AID 1117336;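 active means compounds lowering colon cancer cell viability after pretreatment blocking the GSK3B kinase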); conditions: HCT116 viability after GSK3B inhibitor, at 20 µM, stronger effect = higher value
[5] = inhibition of endothelial tube formation, primary screen, imaging, VEGF stimulated, CD31 staining, tube area, NPC library (AID 1117340;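 active means compound that reduces growth-factor-driven endothelial tube area in a mixed cell culture, no cutoff stated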); conditions: VEGF-stimulated ADSC/ECFC co-culture, at 10 µM, stronger effect = higher value
[6] = GLP1 release stimulators, primary, NCI-H716, NPC library (AID 1117341;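 active means compound raises GLP1 secretion from the human gut endocrine cells, with no numeric limit stated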); conditions: NCI-H716 cells, at 10 µM, stronger effect = higher value
[7] = HCT116 colon cancer cell growth inhibition, primary screen, CellTiter-Glo luminescence, NPC library (AID 1117342;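 active means compounds that lower survival of HCT116 colon cancer cells in the luminescence readout, no numeric limit stated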); conditions: at 20 µM (top of the series)
[8] = reduced SW480 viability measured with CellTiter-Glo, NPC library, primary (AID 1117343;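 active means compounds that lower viability of the colon cancer cells in the luminescence readout, with no numeric limit stated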); conditions: CellTiter-Glo luminescence; at 20 µM (top of the series) unless noted
[9] = NPC library primary testing for decreased DLD-1 cell viability via CellTiter-Glo (AID 1117346;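 active means compounds that lower survival of DLD-1 colon cancer cells in the luminescence readout, no cutoff given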); conditions: DLD-1 viability, CellTiter-Glo luminescence; at 20 µM (top of the series)
[10] = viability loss in pontine glioma line – cell-based, SU-DIPG-XVII, MIPE5.0, CellTiter-Glo, qHTS, dose response (AID 1347060; cut-off not given, nearly all actives have AC50 up to about 26 µM;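 on AC50: cells exposed to compound for 48 hours before viability readout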); conditions: CellTiter-Glo ATP luminescence
[11] = viability loss in pontine glioma line – cell-based, SU-DIPG-XIII, MIPE4.0, CellTiter-Glo, qHTS, dose response (AID 1347061; cut-off not given, nearly all actives have AC50 up to about 37 µM;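 further: cells exposed to compound for 48 hours before readout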); conditions: CellTiter-Glo ATP luminescence
[12] = viability loss in pontine glioma line – cell-based, JHH-DIPG-1, MIPE4.0, CellTiter-Glo, qHTS, dose response (AID 1347062; cut-off not given, nearly all actives have AC50 up to about 27 µM;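 on AC50: cells exposed to compound for two days before readout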); conditions: JHH-DIPG-1 viability, CellTiter-Glo ATP luminescence
[13] = viability loss with induced miR-34 in A549 – imaging, A549 dox-inducible miR-34, nuclei and caspase counts, primary screen (AID 1347080;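 active means compounds whose cell count with miR-34 switched on is under 0.7 times the count with it off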); conditions: A549 miR-34 inducible, Hoechst nuclei count, 48 h
[14] = MELAS cybrid and Rieske KO viability enhancers – cell-based, MELAS cybrids, Rieske KO mouse fibroblasts, CellTiter-Glo, primary screen (AID 1508586;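 active means mean z-score across replicates of 1.96 or higher in either the MELAS or the Rieske mutant cell line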;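 further: z relative to plate mean and SD of compound and empty wells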); conditions: low glucose
[15] = drug combination growth inhibition, ovarian cancer – cell-based, oncology-focused library, rucaparib conditional, profiling panel (AID 1508598); conditions: patient-derived ovarian cancer cells, CellTiter-Glo viability, 144 h, stronger effect = lower value
[16] = galactose survival enhancers in mitochondrial complex I cybrids – cell-based, galactose medium, ATP luminescence, primary screen (AID 1645843;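 active means z-score of at least 1.8 in each of two replicates, scored against plate mean and spread of sample wells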;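 further: positive z means more ATP and so rescue of galactose-driven cybrid death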); conditions: complex I mutant cybrid cells, 72 h, stronger effect = higher value
[17] = system: Aerobactin synthetase IucA (Klebsiella pneumoniae); assay: inhibition of K. pneumoniae IucA enzyme – biochemical, Tocris library, absorbance (AID 1345561; call rule not given here;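 further: 100% = enzyme without compound and 0% = no enzyme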); conditions: purified IucA enzyme assay, absorbance (OD) read-out; stronger effect = lower value;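 tested at 8 µM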
[18] = growth inhibition of DIPG cells – cell-based, MIPE5.0 library, qHTS (AID 1347068; cut-off not given, nearly all actives have IC50 up to about 30 µM;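 on IC50: cells exposed to compound for 48 hours before viability readout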); conditions: SU-DIPG-XXV viability
[19] = stronger effect = lower value, cell number ratio, induced over uninduced
[20] = measured here: relative caspase fold change +Dox/-Dox
[21] = measured here: total cells with miR-34 induction, stronger effect = lower value
[22] = measured here: total cells without miR-34 induction
[23] = MELAS cybrid survival, CellTiter-Glo 48 h, stronger effect = higher value
[24] = Rieske KO mouse fibroblast survival, CellTiter-Glo 72 h

CS(=O)(=O)CCNCc1ccc(-c2ccc3ncnc(Nc4ccc(OCc5cccc(F)c5)c(Cl)c4)c3c2)o1
1.01 and 1.28: fold change [13, 20]
inactive: parasite load remaining [1] 44.4% | nuclear beta-catenin stimulation ([2]; at 10 µM) 31.2% | insulin secretion stimulation [3] 1.35% | GLP1 secretion stimulation [6] 2.8% | fold change [13, 19] 0.964 and 0.914 | viability ([15]; at 0.000305 µM, OCI-C5x cells, with rucaparib 10 µM, 100% = cells with rucaparib alone) 113% and 103% | viability ([15]; at 0.000305 µM, OCI-C5x cells, without rucaparib) 123% and 111% | viability ([15]; at 0.00122 µM, OCI-C5x cells, with rucaparib 10 µM, 100% = cells with rucaparib alone) 107% and 123% | viability ([15]; at 0.00122 µM, OCI-C5x cells, without rucaparib) 123% and 115% | viability ([15]; at 0.00122 µM, OCI-P5x cells, without rucaparib) 104% and 107% | viability ([15]; at 0.00488 µM, OCI-C5x cells, with rucaparib 10 µM, 100% = cells with rucaparib alone) 111% and 106% | viability ([15]; at 0.00488 µM, OCI-C5x cells, without rucaparib) 131% and 122% | viability ([15]; at 0.00488 µM, OCI-P5x cells, without rucaparib) 105% and 108% | viability ([15]; at 0.0195 µM, OCI-C5x cells, with rucaparib 10 µM, 100% = cells with rucaparib alone) 109% and 107% | viability ([15]; at 0.0195 µM, OCI-C5x cells, without rucaparib) 128% and 109% | viability ([15]; at 0.0195 µM, OCI-P5x cells, without rucaparib) 105% and 111% | viability ([15]; at 0.0781 µM, OCI-C5x cells, with rucaparib 10 µM, 100% = cells with rucaparib alone) 113% and 110% | viability ([15]; at 0.0781 µM, OCI-C5x cells, without rucaparib) 126% and 113% | viability ([15]; at 0.0781 µM, OCI-P5x cells, with rucaparib 20 µM, 100% = cells with rucaparib alone) 103% and 104% | viability ([15]; at 0.0781 µM, OCI-P5x cells, without rucaparib) 111% | viability ([15]; at 0.313 µM, OCI-C5x cells, with rucaparib 10 µM, 100% = cells with rucaparib alone) 119% and 112% | viability ([15]; at 0.313 µM, OCI-C5x cells, without rucaparib) 134% and 112% | viability ([15]; at 0.313 µM, OCI-P5x cells, without rucaparib) 115% and 118% | viability ([15]; at 1.25 µM, OCI-C5x cells, without rucaparib) 126% | viability ([15]; at 1.25 µM, OCI-P5x cells, without rucaparib) 108% and 114% | viability ([15]; at 5 µM, OCI-C5x cells, without rucaparib) 134% and 128% | viability ([15]; at 5 µM, OCI-P5x cells, without rucaparib) 106% and 118% | z-score [16] -0.555
102% (inactive) and 98.6% (active): viability ([15]; at 0.000305 µM, OCI-P5x cells, without rucaparib)
-0.2%: nuclear beta-catenin stimulation ([2]; stimulation, at 2 µM)
116% (inactive) and 91.4% (active): viability ([15]; at 1.25 µM, OCI-C5x cells, with rucaparib 10 µM, 100% = cells with rucaparib alone)
2.46 (active) and -0.221 (inactive): z-score [14, 23]
100% (inactive) and 93.5% (active): viability ([15]; at 5 µM, OCI-C5x cells, with rucaparib 10 µM, 100% = cells with rucaparib alone)
96.4% (active) and 103% (inactive): viability ([15]; at 0.0195 µM, OCI-P5x cells, with rucaparib 20 µM, 100% = cells with rucaparib alone)
0.803 and 1.5: z-score [14, 24]
3040 and 7890: cell count [13, 21]
active: viability decrease [4] 106% | tube area decrease [5] 110% | inhibition of viability [7] 107% | viability decrease (inhibition) [8] 129% | viability decrease (inhibition) [9] 100% | AC50 [10] 18.6 µM | AC50 [11] 14.8 µM | AC50 [12] 18.7 µM | viability ([15]; at 0.000305 µM, OCI-P5x cells, with rucaparib 20 µM, 100% = cells with rucaparib alone) 95.1% and 93.3% | viability ([15]; at 0.00122 µM, OCI-P5x cells, with rucaparib 20 µM, 100% = cells with rucaparib alone) 96.9% and 99.7% | viability ([15]; at 0.00488 µM, OCI-P5x cells, with rucaparib 20 µM, 100% = cells with rucaparib alone) 95.5% and 98.8% | viability ([15]; at 0.313 µM, OCI-P5x cells, with rucaparib 20 µM, 100% = cells with rucaparib alone) 96.8% and 98.2% | viability ([15]; at 5 µM, OCI-P5x cells, with rucaparib 20 µM, 100% = cells with rucaparib alone) 95.6% and 97.1%
101% (inactive) and 97.5% (active): viability ([15]; at 1.25 µM, OCI-P5x cells, with rucaparib 20 µM, 100% = cells with rucaparib alone)
3150 and 8630: cell count [13, 22]
101%: viability [1]

COP(=O)(OC)OC(c1ccc(Cl)cc1)P(=O)(OC)OC (stereo not drawn)
8990: cell count [13, 22]
inactive: nuclear beta-catenin stimulation ([2]; at 10 µM) -1.5% | insulin secretion stimulation [3] 1.8% | viability decrease [4] -3.65% | tube area decrease [5] -20.8% | GLP1 secretion stimulation [6] 1.3% | inhibition of viability [7] -20.4% | viability decrease (inhibition) [8] -1% | viability decrease (inhibition) [9] 1.6% | remaining activity [17] 122% | fold change [13, 19] 0.979 | z-score [16] -0.085
1.2%: nuclear beta-catenin stimulation ([2]; stimulation, at 2 µM)
8810: cell count [13, 21]
1.41: fold change [13, 20]

O=C(O)C(=O)Nc1cccc(-c2nn[nH]n2)c1
inactive: nuclear beta-catenin stimulation ([2]; at 10 µM) 1.3% | insulin secretion stimulation [3] 4% | viability decrease [4] 19.5% | tube area decrease [5] 0.4% | GLP1 secretion stimulation [6] -3.2% | inhibition of viability [7] -2.9% | viability decrease (inhibition) [8] 32.2% | viability decrease (inhibition) [9] 9.1% | outcome [10] | outcome [11] | outcome [12] | outcome [18]
1.9%: nuclear beta-catenin stimulation ([2]; stimulation, at 2 µM)

CN1CCC(Nc2ncc3ncnc(Nc4ccc(F)c(Cl)c4)c3n2)CC1
3140: cell count [13, 21]
2330: cell count [13, 22]
0.869: fold change [13, 20]
inactive: nuclear beta-catenin stimulation ([2]; at 10 µM) 11.6% | insulin secretion stimulation [3] 5.85% | tube area decrease [5] -4.5% | GLP1 secretion stimulation [6] 6.3% | remaining activity [17] 123% | fold change [13, 19] 1.35 | z-score [16] -0.455
active: viability decrease [4] 57.4% | inhibition of viability [7] 73.7% | viability decrease (inhibition) [8] 97.8% | viability decrease (inhibition) [9] 78.2%
0.1%: nuclear beta-catenin stimulation ([2]; stimulation, at 2 µM)

COC(=O)C1=C(C)NC(C)=C(C(=O)OCCCN2CCC(c3ccccc3)(c3ccccc3)CC2)C1c1cccc([N+](=O)[O-])c1 (stereo not drawn)
0.733 and 0.821: fold change [13, 20]
active: viability decrease [4] 110% | tube area decrease [5] 109% | inhibition of viability [7] 112% | viability decrease (inhibition) [8] 134% | viability decrease (inhibition) [9] 101% | AC50 [10] 10.5 µM | IC50 [18] 7.42 µM
380 and 6800: cell count [13, 22]
-0.158: z-score [14, 24]
9.4%: nuclear beta-catenin stimulation ([2]; stimulation, at 2 µM)
498 and 6520: cell count [13, 21]
inactive: parasite load remaining [1] 29% | nuclear beta-catenin stimulation ([2]; at 10 µM) -0.8% | insulin secretion stimulation [3] -1.1% | GLP1 secretion stimulation [6] -3.2% | outcome [11] | outcome [12] | fold change [13, 19] 1.31 and 0.96 | z-score [14, 23] -1.1 | z-score [16] -2.25
90.5%: viability [1]

CC(C)OC(=O)c1cc2c(OCC(O)CNC(C)(C)C)cccc2[nH]1 (stereo not drawn)
5.8%: nuclear beta-catenin stimulation ([2]; stimulation, at 2 µM)
active: inhibition of viability [7] 40.5% | viability decrease (inhibition) [8] 58.6%
9290: cell count [13, 21]
0.769: fold change [13, 20]
inactive: nuclear beta-catenin stimulation ([2]; at 10 µM) 0.4% | insulin secretion stimulation [3] 13.3% | viability decrease [4] 9.2% | tube area decrease [5] 1.9% | GLP1 secretion stimulation [6] 4.8% | viability decrease (inhibition) [9] 7.6% | remaining activity [17] 116% | fold change [13, 19] 0.915 | z-score [16] -0.48
10200: cell count [13, 22]

OCC(CO)N[C@H]1C[C@](O)(CO)[C@@H](O)[C@H](O)[C@H]1O
1.87: fold change [13, 20]
8920: cell count [13, 21]
5.1%: nuclear beta-catenin stimulation ([2]; stimulation, at 2 µM)
inactive: nuclear beta-catenin stimulation ([2]; at 10 µM) 3.1% | insulin secretion stimulation [3] -1.5% | viability decrease [4] -12.8% | tube area decrease [5] 7.6% | GLP1 secretion stimulation [6] 1.9% | inhibition of viability [7] 5.5% | viability decrease (inhibition) [8] 27.3% | viability decrease (inhibition) [9] 1.55% | remaining activity [17] 123% | fold change [13, 19] 0.876 | z-score [16] 0.245
10200: cell count [13, 22]
